Z-score and composite z-score data for six compounds are collected here from PubChem BioAssay.

Assay [1] can be described thus: optical density shifts of acrAB sulA E. coli – strain DRC41, OD650, 48 h, E. coli filamentation inducer project, primary screen (AID 1152).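 Also: E. coli MC1000 strain DRC41 lacking acrAB efflux pump and sulA.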 Particulars: higher = more signal, called active from +8 up or from −8 down.
The nature of assay [2]: probe aLefty1 binding on compound microarray – biochemical, small-molecule microarray, 635/667 nm fluorescence, primary screen (AID 1153).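 Also: score merges spot fluorescence with signal-to-noise ratio from the scanned slide images.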 The settings on record: higher = more signal.
Assay [3] in a line: plasmodial surface anion channel blockers, osmotic lysis – cell-based, P. falciparum Indochina, OD700, 1 h, primary screen (AID 1154). The settings on record: P. falciparum Indochina infected RBC osmotic lysis, higher = more signal, called active from +8 up or from −8 down.
The nature of assay [4]: plasmodial surface anion channel blockers, osmotic lysis – cell-based, P. falciparum Indochina, OD700, 2 h, primary screen (AID 1155).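 Also: lysis reports solute entry through the parasite surface anion channel PSAC.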 Particulars: P. falciparum Indochina infected erythrocytes, higher = more signal, called active from +8 up or from −8 down.
Assay [5] can be described thus: changes in parasitized red cell lysis, either direction – P. falciparum Indochina, OD700, 3 h, PSAC antagonist project, primary screen (AID 1156). The settings on record: P. falciparum-infected erythrocytes, osmotic lysis, higher = more signal, called active from +8 up or from −8 down.
A short description of assay [6]: plasmodial surface anion channel blockers, osmotic lysis – cell-based, P. falciparum Indochina, OD700, 18 h, primary screen (AID 1157). The settings on record: P. falciparum Indochina infected erythrocytes, osmotic lysis OD700, 18 h; higher = more signal, called active from +8 up or from −8 down.
The nature of assay [7]: S6 kinase pathway phospho-S6 level changes – cell-based, A549, cytoblot, luminescence, serum-stimulated, primary screen (AID 1158).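 Also: serum-stimulated A549 lung adenocarcinoma cells; signal is phosphorylated S6 detected by cytoblot immunostaining with HRP secondary.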 Particulars: 5 h, higher = more signal.
The target of assay [8] is NADPH oxidase 2 (Homo sapiens) (UniProt P04839). Put plainly: compounds shifting NOX2 Amplex Red fluorescence – cell-based, HEK293-NOX2, PMA-stimulated, NOX inhibitor project, primary screen (AID 1159). Also: test concentration not given here. The settings on record: 45 min, higher = more signal, called active from +8 up or from −8 down.
Assay [9] concerns the target NADPH oxidase 4 (Homo sapiens) (UniProt Q9NPH5). Put plainly: compounds shifting NOX4 Amplex Red fluorescence – cell-based, HEK293-NOX4, tetracycline-induced, NOX inhibitor project, primary screen (AID 1160). Particulars: HEK293-NOX4, Amplex Red H2O2 fluorescence, 45 min; higher = more signal, called active from +8 up or from −8 down.
Assay [10] addresses NADPH oxidase 5 (Homo sapiens) (UniProt Q96PH1). The experiment in a line: compounds shifting NOX5 Amplex Red fluorescence – cell-based, HEK293-NOX5, NOX inhibitor project, primary screen (AID 1161). The settings on record: HEK293-NOX5, ionomycin, 45 min, higher = more signal.
Assay [11] in a line: compound effects on lung adenocarcinoma cell viability – A549, calcein-AM fluorescence, 48 h, basal, profiling panel (AID 1162). Also: test concentration not given here. The settings on record: higher = more signal.
Assay [12] is described as follows: compound effects on differentiated 3T3-L1 adipocyte viability – cell-based, 3T3-L1 adipocytes, calcein-AM fluorescence, 48 h, basal, profiling panel (AID 1163). Also: test concentration not given here. The settings on record: 3T3-L1 adipocytes viability, higher = more signal.
Assay [13] can be described thus: compound effects on hepatocellular carcinoma cell viability – HepG2, calcein-AM fluorescence, 48 h, basal, profiling panel (AID 1164). Also: test concentration not given here. Particulars: higher = more signal.
Assay [14] is described as follows: compound effects on multiple myeloma cell viability – MM1S, calcein-AM fluorescence, 48 h, basal, profiling panel (AID 1165).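 Also: viability of MM1S multiple myeloma cells under basal unstimulated conditions; test concentration not given here.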 Particulars: higher = more signal.
Assay [15] in a line: calcein-AM signal in unstimulated myeloma cells – cell-based, calcein-AM fluorescence, 48 h, PK04 Diversity Set, profiling panel (AID 1166).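 Also: cells grown under basal conditions without added stimulus; test concentration not given here.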 Particulars: RPMI8226 myeloma viability, higher = more signal.
Assay [16] in a line: JC-1 mitochondrial signal, unstimulated HepG2 cells – cell-based, JC-1 fluorescence, 24 h, 100 nL compound, profiling panel (AID 1167). Also: test concentration not given here. Particulars: HepG2 mitochondrial potential, higher = more signal.
Assay [17] can be described thus: JC-1 mitochondrial signal, unstimulated adipocytes – cell-based, JC-1 fluorescence, 3T3-L1 adipocytes, 24 h, 100 nL compound, profiling panel (AID 1168). Also: test concentration not given here. Particulars: JC-1 mitochondrial fluorescence, higher = more signal, called active from +8 up or from −8 down.
Assay [18] can be described thus: JC-1 mitochondrial signal, unstimulated myeloma cells – cell-based, JC-1 fluorescence, RPMI8226, 24 h, 100 nL compound, profiling panel (AID 1169). Also: test concentration not given here. The settings on record: JC-1 mitochondrial potential fluorescence, higher = more signal.
Assay [19] is described as follows: JC-1 mitochondrial signal, unstimulated MM1S myeloma – cell-based, JC-1 fluorescence, 24 h, 100 nL compound, profiling panel (AID 1170). Also: test concentration not given here. Particulars: MM1S mitochondrial potential, higher = more signal.
Assay [20] in a line: resazurin metabolic signal in A549 cells – cell-based, resazurin fluorescence, 24 h, PK04 Diversity Set, profiling panel (AID 1171). Also: test concentration not given here. The settings on record: A549 viability, higher = more signal, called active from +8 up or from −8 down. A general note: Resazurin is reduced to fluorescent resorufin, in cell work by metabolically active cells.

Where “and” joins values, the source holds several entries; their conditions need not be identical. Equal entries are not always repeated. Calls of active or inactive are those of the source.

Chain of NADPH oxidase 4 (Homo sapiens) (Q9NPH5 whole entry, looked up): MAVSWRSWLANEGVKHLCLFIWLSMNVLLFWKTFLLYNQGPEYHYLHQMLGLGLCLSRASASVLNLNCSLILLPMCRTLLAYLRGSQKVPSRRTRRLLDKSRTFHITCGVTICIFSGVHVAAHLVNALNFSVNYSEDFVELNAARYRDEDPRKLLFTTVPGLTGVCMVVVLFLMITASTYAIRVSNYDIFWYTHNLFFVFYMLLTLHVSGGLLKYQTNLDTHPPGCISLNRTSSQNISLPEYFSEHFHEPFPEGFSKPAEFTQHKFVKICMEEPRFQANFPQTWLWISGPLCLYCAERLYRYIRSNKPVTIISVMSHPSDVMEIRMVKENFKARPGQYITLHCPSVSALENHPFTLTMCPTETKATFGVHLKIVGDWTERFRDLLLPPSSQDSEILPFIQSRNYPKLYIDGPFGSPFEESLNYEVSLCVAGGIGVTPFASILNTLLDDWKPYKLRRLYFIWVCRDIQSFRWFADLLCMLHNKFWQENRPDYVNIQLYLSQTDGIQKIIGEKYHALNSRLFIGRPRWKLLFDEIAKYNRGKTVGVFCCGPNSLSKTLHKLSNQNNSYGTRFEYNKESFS
Chain of NADPH oxidase 2 (Homo sapiens) (P04839 whole entry, looked up): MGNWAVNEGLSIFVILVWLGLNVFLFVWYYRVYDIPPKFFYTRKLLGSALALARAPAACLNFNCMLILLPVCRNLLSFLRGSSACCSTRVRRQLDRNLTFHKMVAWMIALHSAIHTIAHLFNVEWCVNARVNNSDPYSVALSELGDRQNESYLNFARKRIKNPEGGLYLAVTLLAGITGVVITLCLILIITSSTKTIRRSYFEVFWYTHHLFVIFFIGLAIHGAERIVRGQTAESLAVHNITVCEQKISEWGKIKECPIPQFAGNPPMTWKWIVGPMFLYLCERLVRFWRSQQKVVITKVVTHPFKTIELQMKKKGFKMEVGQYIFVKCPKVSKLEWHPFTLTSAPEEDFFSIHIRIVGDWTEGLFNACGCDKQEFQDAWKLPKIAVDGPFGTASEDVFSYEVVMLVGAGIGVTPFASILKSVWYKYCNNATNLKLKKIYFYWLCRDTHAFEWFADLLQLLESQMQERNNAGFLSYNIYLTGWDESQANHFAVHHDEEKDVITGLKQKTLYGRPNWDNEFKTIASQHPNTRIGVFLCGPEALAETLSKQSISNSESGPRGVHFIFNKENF
Chain of NADPH oxidase 5 (Homo sapiens) (Q96PH1 whole entry, looked up): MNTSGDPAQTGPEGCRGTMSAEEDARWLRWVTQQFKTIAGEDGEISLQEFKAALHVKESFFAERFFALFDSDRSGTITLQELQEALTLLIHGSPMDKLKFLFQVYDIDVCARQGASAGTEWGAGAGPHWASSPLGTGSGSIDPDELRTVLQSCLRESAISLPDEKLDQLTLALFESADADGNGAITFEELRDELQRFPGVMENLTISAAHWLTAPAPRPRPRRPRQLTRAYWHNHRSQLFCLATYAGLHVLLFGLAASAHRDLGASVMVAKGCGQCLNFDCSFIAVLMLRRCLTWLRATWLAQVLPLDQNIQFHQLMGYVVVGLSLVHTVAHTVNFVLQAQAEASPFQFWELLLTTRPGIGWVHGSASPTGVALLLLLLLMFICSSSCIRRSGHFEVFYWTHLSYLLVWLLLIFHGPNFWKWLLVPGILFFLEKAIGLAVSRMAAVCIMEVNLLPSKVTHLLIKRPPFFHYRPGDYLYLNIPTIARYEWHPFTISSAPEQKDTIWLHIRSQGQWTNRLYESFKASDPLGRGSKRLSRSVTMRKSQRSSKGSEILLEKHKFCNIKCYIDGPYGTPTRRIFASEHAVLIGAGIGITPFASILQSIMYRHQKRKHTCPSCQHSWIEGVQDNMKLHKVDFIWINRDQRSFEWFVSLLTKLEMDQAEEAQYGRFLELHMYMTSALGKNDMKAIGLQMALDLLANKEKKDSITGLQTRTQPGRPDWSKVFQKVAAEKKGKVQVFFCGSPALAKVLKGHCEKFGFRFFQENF

For the compound `CCCC[C@@H]1CN2[C@@H](CC[C@@H](C)[C@@H]2c2ccc(Br)cc2)C(=O)O1`, the z-score in assay [1] was -0.247 (inactive) and -1.23 (inactive); in assay [3] it was 0.952 (inactive) and 1.74 (inactive); in assay [4], -0.255 (inactive) and 0.94 (inactive); in assay [5] it was 0.0015 (inactive) and -0.273 (inactive); in assay [6], 0.367 (inactive) and 0.443 (inactive); in assay [7] it was -1.02 and -0.612. In addition, the z-score in assay [8] was 1.18 (inactive) and -0.0488 (inactive); in assay [9] it was 0.883 (inactive) and 0.821 (inactive); in [10] it was 0.637 and 0.0426; in assay [11] it was 0.761 and 1.06; in assay [12], -0.857 and -0.567; in assay [13], 0.537 and -0.336. Also, the z-score in assay [14] was -1.1 and 0.516; in [15], 0.309 and -0.616; in assay [16] it was -0.48 and 0.127; in [17], -0.136 (inactive) and -1.09 (inactive); in assay [18], 0.266 and -0.0989; in [19], 0.0213 and -0.396. In assay [20], the z-score was -0.335 (inactive) and -0.178 (inactive). In assay [2], the composite z-score was -0.0601 and -0.0141.
In the case of `CC(C)CCN1CCc2nc(-c3ccccc3)c3c(c2C1)CO[C@@H](C)C3`, the z-score in assay [1] was 0.842 (inactive); in assay [3], 0.253 (inactive); in assay [4] it was 0.145 (inactive); in [5], -0.895 (inactive); in assay [6], 0.0992 (inactive); in [7], -0.768. Moreover, the z-score in assay [8] is 1.12 (inactive); in [9], 0.461 (inactive); in assay [10], 0.427; in assay [11], -0.0742; in assay [12] it was -0.626; in assay [13] it was 1.15. Further, the z-score in assay [14] is -1.18; in assay [15], 0.0677; in [16], 0.361; in assay [17], -0.395 (inactive); in [18], -0.173; in assay [19] it was 0.324. Further, the z-score in assay [20] is -0.191 (inactive). For the same compound, in assay [2], the composite z-score is 0.173.
For `Cc1ccc(S(=O)(=O)N[C@@H]2COC(=O)CC=C[C@@H](C)[C@@H]3C=C[C@H](O)[C@@H](COC(=O)CC=C[C@H]2C)O3)cc1`, the z-score in [1] was -0.134 (inactive) and -0.835 (inactive); in assay [3], -0.178 (inactive) and -0.723 (inactive); in [4], -0.377 (inactive) and -1.3 (inactive); in assay [5], -0.603 (inactive) and 1.03 (inactive); in assay [6] it was 0.035 (inactive) and -1.47 (inactive); in assay [7] it was 0.116 and 1.08. Further, the z-score in [8] is -2.15 (inactive) and -1.22 (inactive); in assay [9], 0.427 (inactive) and -1.36 (inactive); in assay [10], 0.353 and -2.6; in [11], 0.616 and -0.418; in [12], -0.347 and -0.476; in assay [13], 0.664 and -1.95. The z-score in assay [14] is 0.0847 and -1.25; in assay [15], 0.0913 and -0.776; in assay [16], -0.0139 and 0.344; in [17] it was -0.0698 (inactive) and 0.134 (inactive); in [18] it was -0.858 and 1.11; in [19], 1.32 and -1.69. Also, in assay [20], the z-score was 0.0086 (inactive) and 0.658 (inactive). In addition, the composite z-score in assay [2] was -0.217 and 0.0658.
For `CCOC(=O)[C@H](Cc1ccccc1)NC(=O)CCC1CC(OC(=O)NCc2cccc3ccccc23)CC2(CCCC(COC(=O)NCCCN3CCCC3=O)O2)O1` (stereo not given in full), the z-score in [1] is -0.0133 (inactive); in [3], -0.532 (inactive); in assay [4], -0.874 (inactive); in assay [5], -2.17 (inactive); in assay [6], -0.685 (inactive); in assay [7] it was -0.46. Besides, the z-score was 1.09 (inactive) in assay [8]; 0.487 (inactive) in [9]; -0.609 in [10]; 2.08 in assay [11]; 0.0309 in assay [12]; -0.93 in [13]. Moreover, the z-score in assay [14] is -0.0157; in assay [15] it was -0.178; in assay [16], 0.397; in assay [17], 0.17 (inactive); in [18], -0.195; in [19], -0.5. Moreover, the z-score in assay [20] is 0.811 (inactive). For the same compound, the composite z-score in assay [2] was 0.0371.
As for `C=CCN(CCCCC)C(=O)C1N(c2ccc(CCO)cc2)C(=O)C2C(C(=O)O)C3C=CC21O3` (stereo not given), the z-score in assay [1] was -0.202 (inactive) and 0.216 (inactive); in assay [3] it was 1.47 (inactive) and 1.68 (inactive); in assay [4], 0.351 (inactive) and 0.438 (inactive); in [5] it was -0.148 (inactive) and -0.54 (inactive); in assay [6] it was 0.0385 (inactive) and 0.356 (inactive); in assay [7] it was 1.15 and 0.435. Besides, the z-score in assay [8] was 1.21 (inactive) and 0.745 (inactive); in assay [9], 0.564 (inactive) and 0.124 (inactive); in [10], 0.698 and 0.836; in assay [11], -0.0277 and -0.611; in assay [12] it was -0.0076 and 0.226; in [13], -0.97 and 0.288. Besides, the z-score in [14] was 0.867 and 0.199; in [15], -0.322 and -1.02; in [16] it was -0.587 and -1.1; in assay [17], -0.545 (inactive) and -0.407 (inactive); in assay [18], 0.647 and 0.562; in assay [19], 0.743 and 0.912. For the same compound, in [20], the z-score is -0.792 (inactive) and -0.842 (inactive). Also, the composite z-score in assay [2] is -0.0099 and 0.0736.
For the compound `C=C[C@@H](OC)[C@H](O)c1ccc(OC)c(O)c1`, the z-score in assay [1] is 0.232 (inactive) and 1.81 (inactive); in [3], 0.61 (inactive) and -0.257 (inactive); in [4] it was 0.436 (inactive) and -1.63 (inactive); in assay [5], -0.28 (inactive) and -1.54 (inactive); in [6], 0.328 (inactive) and -2.34 (inactive); in assay [7], 0.138 and 0.185. The z-score in [8] is -2.35 (inactive) and -2.11 (inactive); in assay [9] it was -0.998 (inactive) and -1.12 (inactive); in [10], -1.51 and -0.778; in assay [11], -0.72 and 0.387; in assay [12], 1.21 and 1.57; in assay [13], -1.02 and 0.209. For the same compound, the z-score was -1.16 and 0.905 in assay [14]; -1.3 and 0.14 in assay [15]; -0.782 and 0.179 in assay [16]; -1.44 (inactive) and 0.912 (inactive) in assay [17]; -0.205 and -0.346 in assay [18]; -0.297 and 1 in [19]. For the same compound, in [20], the z-score was -0.693 (inactive) and 0.835 (inactive). Also, in [2], the composite z-score is 0.235 and -0.328.
